IP6K1 inh – blocks human inositol hexakisphosphate kinase 1 | Q92551 | IP6K1 kinase, ADP-Glo luminescence, 2 h; hits give low values | activity change, % (series mostly up to about 58 µM) | hit rate 0.81% among 140,000 | AID 1645851; in the data active = activity change below about -25%; also: % is scaled to controls: 0 for no effect and ±100 for the full control effect
Target sequence (Q92551 whole entry, looked up): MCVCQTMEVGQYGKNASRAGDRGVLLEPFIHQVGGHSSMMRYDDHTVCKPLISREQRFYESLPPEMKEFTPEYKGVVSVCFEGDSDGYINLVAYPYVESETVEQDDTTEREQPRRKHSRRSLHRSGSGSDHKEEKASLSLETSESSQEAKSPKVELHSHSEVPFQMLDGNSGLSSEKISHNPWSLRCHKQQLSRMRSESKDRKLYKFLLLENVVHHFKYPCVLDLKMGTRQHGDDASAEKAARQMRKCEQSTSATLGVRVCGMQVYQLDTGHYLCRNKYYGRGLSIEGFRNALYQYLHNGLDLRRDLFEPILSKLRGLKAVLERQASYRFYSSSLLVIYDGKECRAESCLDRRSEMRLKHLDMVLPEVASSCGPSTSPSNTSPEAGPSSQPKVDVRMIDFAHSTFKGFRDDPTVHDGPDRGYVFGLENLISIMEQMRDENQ
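ADP-Glo luminescence measures ADP made by human IP6K1 during a 2 h RT reaction with ATP/IP6 (mix at 1.3 mM/130 uM); top library doses 57.5 and 19.1 uM final.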
SNCA expr inh – SNCA gene expression inhibition; HEK-293 SNCA-luciferase knock-in, luminescence, 24 h; Potency, µM (doses to about 57.2 µM), without a hit: at the highest dose activity change, negative = inhibition, hits mostly inhibitors; hit rate 0.17% among 140,000;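 also: potency is read from the fitted curve at half-maximal effect; plate controls were DMSO cells for no effect and cell-free wells for full effect; nearly all actives have a fitted effect of over 45% in size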
HEK293 viab – cell viability loss counter-screen; hit rate 0.12% among 150,000; HEK-293-SNCA-luc viability, GF-AFC fluorescence, 24 h; Potency, µM (highest dose often 57.1 µM), inactives show top-dose activity change, negative = cytotoxicity, hits mostly cytotoxic;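 also: potency is read from the fitted curve at half-maximal effect; 0% = DMSO-treated cells and -100% = medium-only wells without cells; nearly all actives have a fitted effect of over 30% in size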
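Cytotoxicity counterscreen: after 24 h compound treatment of genome-edited SNCA-luciferase HEK-293 cells, live-cell protease substrate GF-AFC read by fluorescence after 30 min; activity scaled between DMSO (0%) and medium-only (-100%), curves Hill-fitted.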
KDM5B inhibitor – KDM5B demethylase inhibition; Potency, µM (top dose mostly 57.7 µM), most hits filed as inhibitors; hit rate 2.6% among 220,000; KDM5B demethylase, FDH-coupled NADH fluorescence (FDH is formaldehyde dehydrogenase); AID 1347165; also: potency is read from the fitted curve at half-maximal effect; 0% is about no effect; nearly all actives have a fitted effect of over 70% in size
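qHTS format, multiple compound concentrations. Buffer 50 mM HEPES pH 7.5/0.01% Tween-20; 200 nM KDM5BΔAP final; 10 min compound preincubation; substrate-mix levels 12.5 µM peptide, 25 µM α-KG, 0.25 mM NAD⁺; 30 min RT; ΔRFU.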
Starred values were filed as active, the others as inactive; i = inactive; u = inconclusive; x = not tested or not shown; [ ] = dose if it differs, or a comment. Hits are enriched below; roughly 2.8% of the tested compounds scored in any of these assays. Unless noted, calls follow the shape of the dose curve; as a rule, active = well fitted curve in the direction sought with a large enough effect; inconclusive = small, poorly fitted or top-dose-only effect, or another doubt; inactive = no such curve, though single readings can be large; an effect the other way counts as inactive or inconclusive.

SMILES	IP6K1 inh	SNCA expr inh	HEK293 viab	KDM5B inhibitor
CNC(=O)Cn1nc(C(=O)N2CCC3(CC2)[C@H](O)C[C@@H]3O)cc1C	8.6	4.6%	-3.7%	i
O=C(NCc1c[nH]c2ncccc12)c1ccncc1	23.2	-18.2%[87.6 µM]	6.0%[87.6 µM]	i
COc1ccc(F)cc1-c1cccc(C(=O)O)c1	6.4	20.4%[87.6 µM]	1.9%[87.6 µM]	i
CC(C)NC(=O)N1Cc2ccccc2OC2(CCN(C(=O)c3cccc4[nH]ccc34)CC2)C1	-4.4	u	0.5%	i
CCCc1noc(-c2ccn3c(CNC(=O)Cc4ccccc4OC)nnc3c2)n1	18.2	-30.2%	3.8%	17.8µM*
Cn1cnnc1CC1CCN(C(=O)CCc2nc3ccccc3[nH]c2=O)CC1	3.5	0.2%	6.2%	25.1µM*
Cc1ccnc(CC(C)N(C)C(=O)c2cc(-c3cnn(C)c3)nc3ccccc23)c1 (stereo not drawn)	34.0	-1.8%	0.7%	22.4µM*
Cn1ncc2c(C(=O)NCc3ccc(F)cc3)cc(-c3ccc(Cl)nc3)nc21	-0.6	9.9%	-16.6%	79.4µM*
CCC(=O)Nc1ccc(-c2csc(Nc3cccc(OC)c3)n2)cc1	x	x	x	i
COc1ncccc1-c1cn(C)c(=O)n2cc(CN3CC[S+](=O)([O-])CC3)nc12	10.1	-18.1%[87.6 µM]	0.9%[87.6 µM]	i
CN(C)c1ccc(C(=O)N2CCN(C(=O)c3ccc(N(C)C)cc3)[C@H](C(=O)N[C@H](Cc3c[nH]c4ccccc34)C(N)=O)C2)cc1	2.7	1.3%	1.9%	28.2µM*
O=C(O)Cn1ccc2cc(OCCc3cccc(-c4ccc(F)cc4)c3)cnc21	-9.1	2.0%[87.6 µM]	-2.3%[87.6 µM]	39.8µM*
CN(Cc1ccccc1)C(=O)CCc1ccnc(N2CCOCC2)c1	1.3	32.5%	4.5%	25.1µM*
O=C(NCCc1ccc(Cl)cc1)c1nc2sccn2c1-c1ccccc1	5.2	-11.7%	0.4%	x
Cc1ccc(-c2ccc3nnc(CNC(=O)c4cccc(C(F)(F)F)c4)n3n2)cc1	-2.9	u	-3.5%	31.6µM*
O=C(NCCNc1cccnc1)C1CCC(=O)N(Cc2ccc(Cl)cc2)C1 (stereo not drawn)	-13.9	4.3%	-12.1%	11.2µM*
CC(C)n1nc(OC(C)(C)C(=O)NCCc2ccccn2)c2cc(CN3CCOCC3)ccc21	8.4	-0.1%	-7.9%	28.2µM*
Cc1cccc(NC(=O)CC(C)c2ccccc2)c1 (stereo not drawn)	x	x	x	i
C/C(=N\Nc1ccc([N+](=O)[O-])cc1)c1ccc(C)cc1C	x	x	x	i
COc1ccc2c(c1)CCN=C2C[C@H]1CN(C(=O)Nc2ccccc2)CC[C@H]1CC(=O)O	0.1	29.0%[87.6 µM]	1.1%[87.6 µM]	u
COc1cccc(-c2ncc3c(n2)OCCN(Cc2ccccc2)C3=O)c1	-6.0	14.1%[87.6 µM]	-2.1%[87.6 µM]	35.5µM*
Cc1ccc(C(=O)N2CCN(c3nnc4ccccn34)CC2)cc1C	12.0	45.1%	-1.6%	25.1µM*
COc1ccc(NC(=O)Cn2c(=O)n(-c3ccc(C)c(C)c3)c(=O)c3c4c(sc32)CCCCC4)cc1Cl	-33.1*	41.8%	u	i
Cc1cc2cc(CNC(=S)Nc3cccc(Br)c3)ccc2[nH]1	x	x	x	i
O=C(Nc1ccccc1)c1cc(S(=O)(=O)N2CCOCC2)ccc1F	x	x	x	i
SMILES	IP6K1 inh	SNCA expr inh	HEK293 viab	KDM5B inhibitor
COc1ccc2[nH]c3c(c2c1)CCN(C)C31CCN(C(=O)c2cn(C)cn2)CC1	-2.9	-7.2%	-5.9%[12.5 µM]	25.1µM*
Fc1cnc(N2CCCC(OCc3cccnc3)C2)nc1N1CCOCC1 (stereo not drawn)	-2.7	-12.1%	-5.7%	28.2µM*
CC(=O)N1CCN(c2cc(-c3noc([C@@H]4CCCN4Cc4ccc(N(C)C)cc4)n3)ccn2)CC1	10.5	-11.4%	-5.3%	28.2µM*
COc1ccccc1Nc1ncc2c(n1)CN(C(=O)c1cc3ccccc3n1C)CCN2	-12.8	-11.8%[87.6 µM]	-3.9%[87.6 µM]	39.8µM*
O=C(NCC1CC1)c1cc2n(n1)CC(c1ccc3c(c1)OCO3)OC2 (stereo not drawn)	11.1	0.5%	-4.4%	i
COc1ccc(NC(=O)C2(C)CCc3cnc(N4CCOCC4)nc32)cc1 (stereo not drawn)	16.1	-10.4%[87.6 µM]	17.1%[87.6 µM]	39.8µM*
CCc1noc(-c2ccn3c(CNC(=O)c4nccc5ccccc45)nnc3c2)n1	6.4	-8.3%	-3.8%	u
Fc1ccc(OCc2ncc(-c3ccccc3)o2)c(Br)c1	x	x	x	i
Cc1ccncc1-c1c(C)nn2c1N(Cc1cccc(OC(F)(F)F)c1)CCC2	22.7	u	u	35.5µM*
COc1ccc(CCC(=O)N2CCC(Cc3nc(C4CC4)n[nH]3)CC2)cc1	-6.7	-6.7%	-6.2%	20µM*
CNC(=O)c1cccc(CNC(=O)C2CCCC2)c1	x	x	x	i
CC1=C[C@@H](CNCCN(C)C)[C@H](C(C)C)C[C@H]1Cc1nnc(-c2ccc(C)cc2)o1	-12.9	-18.0%[87.6 µM]	-28.7%[87.6 µM]	i
COc1cccc(CNC(=O)Cn2cccc2-c2nc(-c3ccc4c(c3)OCO4)no2)c1	20.6	3.8%	0.0%	28.2µM*
O=C(O)CCn1ncc2cc(OCC3CCN(C(=O)C4CCCC4)CC3)ccc21	-3.5	-15.1%[87.6 µM]	0.8%[87.6 µM]	i
O=C(NCc1ccc2c(c1)OCO2)c1nc(-c2ccc(F)cc2)c2ccccn12	19.3	-9.9%	2.1%	u
CC(C)c1noc(-c2cn(C3CCN(C(=O)c4cccc5[nH]ccc45)C3)nn2)n1 (stereo not drawn)	-5.6	u	7.6%	22.4µM*
COc1ccc(-c2nc(C(=O)Nc3cccc(C(C)=O)c3)nn2-c2ccc(Cl)cc2)cc1	8.9	-7.2%	11.4%	i
CNc1nc(-c2ccc(NS(C)(=O)=O)cc2)cs1	x	x	x	i
O=C(NCC1Cn2cccc2CN1Cc1ccccc1)c1ccoc1 (stereo not drawn)	-12.4	62.5%	-0.8%	28.2µM*
Cc1ccc(C(=O)N2CCC(CCC(=O)N3CCN(c4ccccn4)CC3)CC2)cc1	21.5	77.4%	-0.7%	28.2µM*
COc1ccc2[nH]c3c(c2c1)CCNC31CCN(C(=O)C(C)(C)C)CC1	-1.6	58.5%	-20.0%[12.5 µM]	25.1µM*
CCOC(=O)c1c(C)[nH]c(C(=O)C(C)Nc2cc(OC)ccc2OC)c1C (stereo not drawn)	x	x	x	i
NC(=O)CN1CCC(C(=O)NCc2cn3cccnc3n2)CC1	21.4	-21.2%	0.0%	28.2µM*
Cc1ccc2cc(CCC(=O)NCCN3CCN(C)CC3)c(=O)[nH]c2c1	32.7	30.5%	5.2%	u
Oc1ccc(-c2nc(C3CC3)nc3c2CN(CC2CC2)CC3)cc1	19.7	-23.2%[87.6 µM]	-13.7%[87.6 µM]	x
COc1ccccc1CNC(=O)[C@@H]1Cc2cn(C)c3cccc(c23)[C@H](CC(C)C)N1	-4.9	u	u	35.5µM*
O=C(O)C(Br)Cc1ccc(Cl)cc1 (stereo not drawn)	x	x	x	i
CCc1nc2c(c(-c3ccc(Cl)cc3)n1)CCN(CC1CC1)CC2	-0.9	19.8%[87.6 µM]	-6.6%[87.6 µM]	28.2µM*
Cc1cn2nc(C(=O)NCc3ccccc3F)cc2c(N2CCSCC2)n1	-4.4	u	0.4%	u
CCOc1ccc(C(=O)NCCn2ccn3nc(-c4ccc(OC)cc4)cc3c2=O)cc1	0.8	39.9%	4.4%	8.91µM*
